Source: PubChem BioAssay
An excerpt weighted towards active compounds, which were near 20% of everything screened.
Pf growth 48h: Primary qHTS for delayed death inhibitors of the malarial parasite plastid, 48 hour incubation; 5.9% of 310,000 active; Potency, µM (series often up to 28.7 µM), without a hit: at the highest dose activity change, negative = inhibition, hits mostly inhibitors; P. falciparum luciferase growth in erythrocytes, 48 h; also: potency is read from the fitted curve at half-maximal effect; % is scaled to controls: 0 for no effect and ±100 for the full control effect
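Luciferase-expressing parasites in RBCs, 2% Hct / 0.1% parasitemia final; RPMI 1640 + 0.5% Albumax; 37 C, 5% CO2, one generation; luminescence read-out, lower signal = inhibition.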
CHX counter: Cycloheximide Counterscreen for Small Molecule Inhibitors of Shiga Toxin | cell reporter, cycloheximide protein synthesis inhibition counterscreen | max response, % | 12% of 300,000 active; in the data active = max response mostly above about 13%, no sharp cut-off; inactive = mostly below about 14%; also: read at 38.3 µM for the half of the compounds with a filed dose; 0% is about no effect
Shiga inhibitor: A qHTS for Small Molecule Inhibitors of Shiga Toxin | 9.2% of 290,000 active | Vero cells, Shiga toxin protein synthesis inhibition reporter | AID 2315, 2010 | inhibition, % at 38.7 µM; in the data active = inhibition mostly above about 28%, no sharp cut-off; inactive = mostly below about 43%; also: 0% is about no effect
Pf growth 96h: Primary qHTS for delayed death inhibitors of the malarial parasite plastid, 96 hour incubation; 6.9% of 320,000 active; Potency, µM (highest dose often 28.7 µM), for the others: top-dose activity change, negative = inhibition, hits mostly inhibitors; P. falciparum luciferase reporter growth, 96 h; also: potency is read from the fitted curve at half-maximal effect; % is scaled to controls: 0 for no effect and ±100 for the full control effect
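Cell-based qHTS: luciferase-tagged P. falciparum in erythrocytes (2% hematocrit, 0.05% parasitemia final) incubated with compounds for 96 hours, 37 C, 5% CO2; luciferase detection reagent then added and luminescence measured.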
HCMV inh: qHTS Assay for inhibitors of the human cytomegalovirus (HCMV) | HFF cells, HCMV-luciferase reporter, 72 h; hits give low values | 4.5% of 410,000 active | activity change, negative = inhibition, % at 57.5 µM; in the data active = activity change below about -60%; inconclusive = no clear call, values can overlap the other calls; inactive = above about -39%; also: % is scaled to controls: 0 for no effect and ±100 for the full control effect
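Human foreskin fibroblasts infected with luciferase-reporter HCMV at MOI 1 PFU/cell, compounds at two doses. Luciferase measured 72 h post infection; normalized to buffer-only basal and Salinomycin (10uM) controls.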
Numbers without * were called inactive; ? = inconclusive; . = no result shown; + = active, no number; [ ] = another dose, or the depositor's remark. Unless noted, calls follow the shape of the dose curve; as a rule, active = well fitted inhibition curve with a large enough effect; inconclusive = small, poorly fitted or top-dose-only effect, or another doubt; inactive = no such curve, though single readings can be large or run the other way.

SMILES | Pf growth 48h | CHX counter | Shiga inhibitor | Pf growth 96h | HCMV inh
O=C(CCNC(=O)c1ccccc1Cl)N/N=C\c1ccc(O)cc1 | ? | -2 | -4 | 50% | 0
COc1ccc(OCc2cc(C(=O)NC(C)c3cnn(C)c3)no2)c(Cl)c1 (stereo not drawn) | -3% | 38* | 47* | 1% | 14
O=C(Cc1nnc(NC(=O)c2cccc([N+](=O)[O-])c2)s1)NCc1ccccc1 | -25% | 2 | -21 | 2% | -9
CCCn1cnc2cc(NCc3ccc(OC)cc3OC)ccc21 | . | . | . | . | 10
COc1ccc(-c2nnc3n(CCc4ccccc4)c(=O)c4ccccc4n23)cc1OC | 20% | 7 | 36 | 12µM* | -27
O=C(NCc1cccnc1)/C(=C/c1ccco1)NC(=O)c1ccccc1 | 28% | -1 | 14 | 12µM* | -3
Cc1ccc2cc(CN(CCCN3CCOCC3)C(=O)NC3CCCCC3)c(=O)[nH]c2c1C | ? | 1 | 11 | 20% | 45
Cc1cc(C)c(NC(=O)Cn2nc3c(cc2=O)CCCC3)c(C)c1 | . | . | . | . | 13
COc1cccc(NC(=O)c2cc(-c3ccco3)nc3ccccc23)c1 | . | . | . | . | 14
CCOC(=O)/C=C/C(=O)OCC(=O)N1CCN(C(=O)c2ccco2)CC1 | 40% | 9.0* | 27 | 1% | -16
Cc1onc(C(N)=O)c1C(=O)Nc1ncc(C(F)(F)F)cc1Cl | 33% | 19 | -8 | 4% | ?
COc1ccc(C(C(=O)NC(C)C)N(C(=O)CCC(=O)Nc2nccs2)c2ccccc2F)cc1 (stereo not drawn) | ? | -2 | -3 | 98% | 1
CCOC(=O)c1c(C)[nH]c(C)c1S(=O)(=O)N(C)CC(=O)NCc1ccc(C)cc1 | ? | 24 | 5 | -29% | 0
Cc1ccccc1/C=C1\OC(=O)c2ccccc21 | 15% | 20* | 40* | 30% | 12
CC(NC(=O)C1CCCN1S(=O)(=O)c1ccc2c(c1)n(C)c(=O)c(=O)n2C)c1ccccc1 (stereo not drawn) | -10% | -3 | 25 | 5% | 3
Cc1ccc(NCc2nnc(SCC(=O)N3CCc4ccccc43)n2C)cc1 | -28% | -3 | -10 | 4.7µM* | 32
CC(C)C1=CC2=CC[C@@H]3[C@](C)(CCC[C@@]3(C)C(=O)O)[C@H]2CC1 | -11% | . | . | ? | .
COC(=O)c1cccc(NC(=O)N(C)CCc2c(C)nn(C)c2C)c1 | . | . | . | . | 20
O=C(COc1ccc(F)cc1)Nc1cccc(OCc2cc(=O)n3ccccc3n2)c1 | . | . | . | . | -5
OC(CNCCNc1ncccc1C(F)(F)F)Cn1ccc2ccccc21 (stereo not drawn) | 1.5µM* | -4 | -8 | 1.9µM* | -4
O=C(CN1C(=O)NC2(CCOc3ccccc32)C1=O)Nc1ccc(Br)cc1F (stereo not drawn) | -16% | . | . | -29% | -2
CC(C(=O)NCCc1ccc(F)cc1)N1CCN(Cc2ccccc2)CC1 (stereo not drawn) | ? | 1 | -2 | 5.2µM* | ?
Cc1ccc(S(=O)(=O)N2CCC([C@@H](C#N)c3ccccc3)CC2)cc1 | . | . | . | . | -17
Cn1c(-n2cccc2)c(-c2c(-c3ccc(F)cc3)[nH]c3c2c(=O)n(C)c(=O)n3C)c(=O)n(C)c1=O | . | . | . | . | 27
O=C1CC(Sc2nnnn2-c2ccccc2)C(=O)N1c1cccc(Cl)c1 (stereo not drawn) | -2% | 20* | 24 | ? | -62*
SMILES | Pf growth 48h | CHX counter | Shiga inhibitor | Pf growth 96h | HCMV inh
CC(C)C1NCCc2c1sc1ccccc21 (stereo not drawn) | . | . | . | . | -39
COc1ccc2[nH]c3c(c2c1)CCN1C(=O)N([C@@H](C)C(=O)NCCc2ccc(F)cc2)C(=O)[C@]31C | -29% | 2 | 20 | 8.3µM* | 9
CCN(CC)CCNC(=O)c1ccc2c(c1)ncn2C1CCCCC1 | 12% | -1 | -9 | 75% | -12
CCCN(CC(=O)Nc1ccccc1OC)C(=O)c1cccc(S(=O)(=O)Nc2ccc(OC)cc2)c1 | ? | . | . | ? | -13
COc1ccc(COc2ccc3c(C)cc(=O)oc3c2)cc1 | 210% | 67* | 134* | ? | 23
Cc1ccccc1COc1ccc(/C=N/NC(=O)c2nnn(-c3nonc3N)c2CN2CCC(C)CC2)cc1 | ? | 21* | 24 | ? | 47
O=C(c1cnn2ccccc12)N(Cc1ccco1)C1CCCC1 | . | 1 | -6 | 10µM* | -20
COc1cc(CC(=O)O)ccc1OCc1ccccc1 | 4% | 2 | 7 | 41% | 14
C/C=C/c1ccc(OCCCN2C(=O)NC(C)(C)C2=O)c(OC)c1 | -9% | 23* | 27 | . | 7
CN=C(Nc1ccc(C)c(C)c1)SC1CC(=O)N(c2ccc(OC)cc2)C1=O (stereo not drawn) | 12µM* | -2 | 42 | 47% | 45
Cc1ccc(SCC(=O)N2CCCC2)cc1 | 70% | 23* | 124* | 12% | 10
CCOC(=O)C1=CCN(S(=O)(=O)c2ccc(Cl)cc2)C1c1cccc(C)c1 (stereo not drawn) | . | . | . | . | -87*
CC(=O)c1ccc(OCc2cc(C(=O)NC(C)CCn3cccn3)no2)cc1 (stereo not drawn) | -28% | 66* | 111* | 15% | 94
Fc1ccc(NC(=S)Nc2cccnc2)c(F)c1F | -12%[5.75 µM] | -2 | 19 | 17% | 0
O=C(NCc1ccncc1)[C@@H]1CCCN1C(=O)[C@H]1CCCN1 | . | . | . | . | 29
Nc1cc(N)c2c(c1)C(=O)c1ccccc1-2 | . | . | . | . | 6
Cc1onc(-c2ccccc2Cl)c1C(=O)NC(=S)Nc1ccc(C(C)C)cc1 | 5.2µM* | 3 | 36 | 13µM* | 2
NS(=O)(=O)c1ccc2nc(NC(=O)Nc3ccccc3F)sc2c1 | 192% | 50* | 105* | 368% | 41
Cc1c(C(=O)N2CCN(c3ccccc3)CC2)oc2c(F)cccc12 | -1% | 32* | 45 | ? | -9
CCOc1ccc(NC(=O)COC(=O)C2(C)CC2(Cl)Cl)c([N+](=O)[O-])c1 (stereo not drawn) | ? | 18* | 45* | ? | -27
Cc1ccc(Sc2c(C)nn(C(=O)c3ccc(Cl)cc3)c2C)cc1 | . | . | . | . | 21
COc1ccc(C2N=C(N)N=C(N)N2c2ccc(C)cc2)cc1 (stereo not drawn) | . | -1 | -6 | 5.9µM* | ?
COc1ccc(CN(C)C(=O)c2ccc(NC(=O)CC3SC(N4CCCC4)=NC3=O)cc2)c(OC)c1OC (stereo not drawn) | ? | . | . | 5.9µM* | 8
CCN(CC)C(=O)Cn1c(SCC(=O)Nc2ccc(F)cc2)nc2ccccc21 | . | . | . | . | -5
COc1cccc(NC(=O)CN2CCc3ccccc3C2)c1 | -5% | 17* | 24 | -12% | 58
